# Measured values from the supplement of paper PMC6411743.
# ± gives the standard deviation of the averaged measurements. Targets with the largest changes are over-represented here; the source holds about 6,200 in all.
# Columns and labels:
# Assay in all cases: NP40-soluble protein abundance relative to vehicle (solubility fold change) (ratio); higher = more soluble protein in presence of AMP-PNP
# [1] = target: T1, UniProt Q9BY77|Q9BY77-2
# T1 sequence (whole entry): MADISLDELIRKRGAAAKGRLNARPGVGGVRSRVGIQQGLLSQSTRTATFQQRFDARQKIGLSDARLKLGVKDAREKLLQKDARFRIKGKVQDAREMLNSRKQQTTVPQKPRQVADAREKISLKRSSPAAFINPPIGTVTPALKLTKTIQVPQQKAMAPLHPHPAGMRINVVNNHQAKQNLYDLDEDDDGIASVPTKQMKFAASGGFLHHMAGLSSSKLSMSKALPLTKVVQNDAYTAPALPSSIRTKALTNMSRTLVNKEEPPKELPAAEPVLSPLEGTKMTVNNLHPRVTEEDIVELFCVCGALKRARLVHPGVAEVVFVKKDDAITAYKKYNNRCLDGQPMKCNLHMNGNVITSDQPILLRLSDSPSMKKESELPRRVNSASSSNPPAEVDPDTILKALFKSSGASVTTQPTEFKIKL
# Summary of the method: (§1)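 In three independent experiments, Jurkat crude lysate made by Dounce homogenisation was treated for 10 min at room temperature and then 3 min at 37 °C with eight concentrations ranging from 0.1 to 10 mM. It was then solubilised with 0.8% NP40 plus benzonase for 60 min at 4 °C and ultracentrifuged. The supernatant was TMT-labelled for LC-MS/MS, and each value is the fold change against the detergent-processed vehicle for the same replicate, using vsn-normalised intensities.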
# [2] = target: T2, UniProt Q9H9J4|Q9H9J4-2
# T2 sequence (whole entry): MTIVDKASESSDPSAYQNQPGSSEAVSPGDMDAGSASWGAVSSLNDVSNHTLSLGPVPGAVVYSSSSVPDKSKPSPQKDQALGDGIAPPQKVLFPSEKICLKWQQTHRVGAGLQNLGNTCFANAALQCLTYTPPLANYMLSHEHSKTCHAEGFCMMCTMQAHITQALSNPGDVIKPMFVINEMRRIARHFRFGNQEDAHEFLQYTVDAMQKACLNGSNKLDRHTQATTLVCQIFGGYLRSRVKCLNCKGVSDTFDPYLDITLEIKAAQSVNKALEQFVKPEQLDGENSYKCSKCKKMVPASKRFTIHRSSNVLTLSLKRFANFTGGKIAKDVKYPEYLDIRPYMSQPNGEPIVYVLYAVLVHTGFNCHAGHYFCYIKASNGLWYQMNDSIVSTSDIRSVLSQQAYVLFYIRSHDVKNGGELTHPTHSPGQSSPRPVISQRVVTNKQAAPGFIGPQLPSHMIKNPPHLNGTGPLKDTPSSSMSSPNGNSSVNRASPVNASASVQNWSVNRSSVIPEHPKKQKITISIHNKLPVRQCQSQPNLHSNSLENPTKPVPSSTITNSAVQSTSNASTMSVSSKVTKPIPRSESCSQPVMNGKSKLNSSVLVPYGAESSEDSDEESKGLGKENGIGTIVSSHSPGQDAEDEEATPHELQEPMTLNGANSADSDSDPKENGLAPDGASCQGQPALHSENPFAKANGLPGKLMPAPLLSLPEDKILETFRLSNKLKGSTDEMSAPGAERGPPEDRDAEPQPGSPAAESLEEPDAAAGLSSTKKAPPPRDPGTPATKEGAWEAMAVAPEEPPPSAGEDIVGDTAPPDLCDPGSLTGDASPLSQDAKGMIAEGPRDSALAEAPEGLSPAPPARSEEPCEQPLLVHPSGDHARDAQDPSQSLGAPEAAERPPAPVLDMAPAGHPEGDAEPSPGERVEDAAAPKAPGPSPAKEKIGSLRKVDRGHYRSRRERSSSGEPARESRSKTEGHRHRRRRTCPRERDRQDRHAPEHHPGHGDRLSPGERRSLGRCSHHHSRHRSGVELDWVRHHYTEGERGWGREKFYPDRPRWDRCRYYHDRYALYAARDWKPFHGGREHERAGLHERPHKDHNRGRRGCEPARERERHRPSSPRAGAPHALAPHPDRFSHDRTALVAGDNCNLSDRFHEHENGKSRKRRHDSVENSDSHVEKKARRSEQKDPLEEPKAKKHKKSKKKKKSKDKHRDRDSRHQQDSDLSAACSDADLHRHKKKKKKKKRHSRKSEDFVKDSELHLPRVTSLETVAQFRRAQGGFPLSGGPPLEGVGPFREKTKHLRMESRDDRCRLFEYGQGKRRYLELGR
# Summary of the method: as §1
# [3] = target: T3, UniProt Q9NPJ3
# T3 sequence (whole entry): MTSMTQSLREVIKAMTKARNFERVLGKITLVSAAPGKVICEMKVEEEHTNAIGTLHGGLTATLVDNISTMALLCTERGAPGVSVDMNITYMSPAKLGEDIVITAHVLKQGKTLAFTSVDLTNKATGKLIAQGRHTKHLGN
# Summary of the method: as §1
# [4] = target: T4, UniProt Q9NQ86-4|E9PBG3|Q9NQ86
# T4 sequence (whole entry): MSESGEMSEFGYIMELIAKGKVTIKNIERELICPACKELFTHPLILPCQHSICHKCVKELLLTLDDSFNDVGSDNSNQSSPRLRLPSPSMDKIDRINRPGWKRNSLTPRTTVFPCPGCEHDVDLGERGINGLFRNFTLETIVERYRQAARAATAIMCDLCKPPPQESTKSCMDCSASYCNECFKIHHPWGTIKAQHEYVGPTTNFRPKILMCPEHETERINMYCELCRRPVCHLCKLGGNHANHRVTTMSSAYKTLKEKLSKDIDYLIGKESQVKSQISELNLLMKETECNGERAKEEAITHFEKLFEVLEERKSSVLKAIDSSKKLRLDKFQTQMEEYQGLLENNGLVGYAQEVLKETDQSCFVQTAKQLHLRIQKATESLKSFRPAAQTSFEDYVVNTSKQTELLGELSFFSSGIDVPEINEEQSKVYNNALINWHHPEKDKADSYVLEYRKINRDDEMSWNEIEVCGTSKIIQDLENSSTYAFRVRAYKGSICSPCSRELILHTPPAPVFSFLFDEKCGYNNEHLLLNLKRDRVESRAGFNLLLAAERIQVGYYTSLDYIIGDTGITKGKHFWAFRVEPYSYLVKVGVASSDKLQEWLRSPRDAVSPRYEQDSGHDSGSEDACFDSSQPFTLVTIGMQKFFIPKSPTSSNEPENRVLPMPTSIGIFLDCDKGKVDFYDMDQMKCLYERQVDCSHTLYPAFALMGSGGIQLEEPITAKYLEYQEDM
# Summary of the method: as §1
# [5] = target: T5, UniProt Q9NUS5
# T5 sequence (whole entry): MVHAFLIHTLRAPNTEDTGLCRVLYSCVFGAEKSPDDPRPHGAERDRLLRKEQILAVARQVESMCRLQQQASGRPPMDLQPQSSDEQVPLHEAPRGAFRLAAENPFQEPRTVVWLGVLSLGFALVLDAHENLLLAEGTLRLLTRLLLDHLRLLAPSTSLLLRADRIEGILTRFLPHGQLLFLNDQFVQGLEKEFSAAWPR
# Summary of the method: as §1
# [6] = target: T6, UniProt Q9NVH6|Q9NVH6-7|Q9NVH6-8
# T6 sequence (whole entry): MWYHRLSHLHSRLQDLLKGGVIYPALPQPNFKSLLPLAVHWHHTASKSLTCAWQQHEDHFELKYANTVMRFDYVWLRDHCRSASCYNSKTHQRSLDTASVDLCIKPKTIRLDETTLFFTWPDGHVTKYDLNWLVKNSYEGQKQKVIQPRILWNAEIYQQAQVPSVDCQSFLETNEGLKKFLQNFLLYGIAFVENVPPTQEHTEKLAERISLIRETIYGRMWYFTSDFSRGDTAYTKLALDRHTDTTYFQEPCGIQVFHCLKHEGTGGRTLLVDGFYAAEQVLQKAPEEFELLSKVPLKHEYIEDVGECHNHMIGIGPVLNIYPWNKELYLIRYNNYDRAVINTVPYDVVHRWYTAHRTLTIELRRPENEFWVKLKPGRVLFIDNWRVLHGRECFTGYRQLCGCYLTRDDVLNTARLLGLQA
# Summary of the method: as §1
# [7] = target: T7, VRK1 (UniProt Q99986)
# T7 sequence (whole entry): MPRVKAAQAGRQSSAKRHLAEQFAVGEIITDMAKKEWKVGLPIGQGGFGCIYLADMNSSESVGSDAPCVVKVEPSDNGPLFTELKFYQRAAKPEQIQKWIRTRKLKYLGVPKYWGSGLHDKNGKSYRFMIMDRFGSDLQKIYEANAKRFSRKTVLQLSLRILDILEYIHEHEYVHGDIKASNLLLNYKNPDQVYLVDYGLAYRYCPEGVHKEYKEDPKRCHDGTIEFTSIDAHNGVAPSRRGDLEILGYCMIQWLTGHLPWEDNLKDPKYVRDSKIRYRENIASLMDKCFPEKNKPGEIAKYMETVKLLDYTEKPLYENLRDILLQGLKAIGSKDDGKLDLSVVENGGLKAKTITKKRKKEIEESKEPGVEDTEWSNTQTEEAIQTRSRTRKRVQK
# Summary of the method: as §1
smiles,measurement,setting,value
Nc1ncnc2c1ncn2[C@@H]1O[C@H](COP(=O)(O)OP(=O)(O)NP(=O)(O)O)[C@@H](O)[C@H]1O [adenylyl imidodiphosphate],NP40-soluble protein abundance,[1]; concentration: 6mM,1.17 ± 0.016
same,NP40-soluble protein abundance,[1]; concentration: 8mM,1.24 ± 0.028
same,NP40-soluble protein abundance,[1]; concentration: 10mM,1.37 ± 0.081
same,NP40-soluble protein abundance,[2]; concentration: 1mM,1.02 ± 0.026
same,NP40-soluble protein abundance,[2]; concentration: 2mM,1.03 ± 0.035
same,NP40-soluble protein abundance,[2]; concentration: 4mM,1.01 ± 0.035
same,NP40-soluble protein abundance,[2]; concentration: 6mM,0.993 ± 0.011
same,NP40-soluble protein abundance,[2]; concentration: 8mM,1.03 ± 0.03
same,NP40-soluble protein abundance,[2]; concentration: 10mM,1.04 ± 0.04
same,NP40-soluble protein abundance,[3]; concentration: 1mM,0.947 ± 0.014
same,NP40-soluble protein abundance,[3]; concentration: 2mM,0.9081 ± 0.0059
same,NP40-soluble protein abundance,[3]; concentration: 4mM,0.9 ± 0.028
same,NP40-soluble protein abundance,[3]; concentration: 6mM,0.974 ± 0.062
same,NP40-soluble protein abundance,[3]; concentration: 8mM,0.976 ± 0.032
same,NP40-soluble protein abundance,[3]; concentration: 10mM,0.948 ± 0.076
same,NP40-soluble protein abundance,[4]; concentration: 1mM,0.952 ± 0.04
same,NP40-soluble protein abundance,[4]; concentration: 2mM,0.976 ± 0.047
same,NP40-soluble protein abundance,[4]; concentration: 4mM,0.994 ± 0.042
same,NP40-soluble protein abundance,[4]; concentration: 6mM,0.998 ± 0.017
same,NP40-soluble protein abundance,[4]; concentration: 8mM,1 ± 0.044
same,NP40-soluble protein abundance,[4]; concentration: 10mM,1.01 ± 0.023
same,NP40-soluble protein abundance,[5]; concentration: 1mM,0.96 ± 0.016
same,NP40-soluble protein abundance,[5]; concentration: 2mM,0.936 ± 0.051
same,NP40-soluble protein abundance,[5]; concentration: 4mM,0.963 ± 0.02
same,NP40-soluble protein abundance,[5]; concentration: 6mM,0.948 ± 0.012
same,NP40-soluble protein abundance,[5]; concentration: 8mM,0.938 ± 0.038
same,NP40-soluble protein abundance,[5]; concentration: 10mM,0.936 ± 0.041
same,NP40-soluble protein abundance,[6]; concentration: 1mM,0.969 ± 0.051
same,NP40-soluble protein abundance,[6]; concentration: 2mM,0.9817 ± 0.0096
same,NP40-soluble protein abundance,[6]; concentration: 4mM,0.984 ± 0.06
same,NP40-soluble protein abundance,[6]; concentration: 6mM,0.972 ± 0.065
same,NP40-soluble protein abundance,[6]; concentration: 8mM,0.985 ± 0.018
same,NP40-soluble protein abundance,[6]; concentration: 10mM,0.969 ± 0.046
same,NP40-soluble protein abundance,[7]; concentration: 1mM,1.08 ± 0.036
same,NP40-soluble protein abundance,[7]; concentration: 2mM,1.1 ± 0.078
same,NP40-soluble protein abundance,[7]; concentration: 4mM,1.22 ± 0.03
same,NP40-soluble protein abundance,[7]; concentration: 6mM,1.43 ± 0.061
same,NP40-soluble protein abundance,[7]; concentration: 8mM,1.51 ± 0.11
same,NP40-soluble protein abundance,[7]; concentration: 10mM,1.56 ± 0.1
